# Measurements as given in PubChem BioAssay (NCATS).
# Where “and” joins values, the source holds several entries; their conditions need not be identical. Equal entries are not always repeated. A number with no mark means an inactive call. Calls follow the shape of the full dose curve.
# Target: Glucocorticoid receptor (Homo sapiens) (UniProt P04150)
# Assay: GR-EFC Redistribution (AID 451)
# Settings: CHO-K1 GR-EFC translocation, beta-gal luminescence, 2 h
# Source text: NIH Molecular Libraries Screening Centers Network [MLSCN]
# NIH Chemical Genomics Center [NCGC]
# The glucocorticoid receptor (GR) is a cytoplasmic receptor that belongs to the nuclear receptor family of ligand-dependent transcription factors. Upon glucocorticoid binding to its receptor, the glucocorticoid-GR complex translocates into the nucleus, where it binds as a dimer to specific DNA sequences (glucocorticoid response elements), enhancing or suppressing transcription of a wide variety of glucocorticoid-responsive genes. In addition to their important roles in normal physiology and metabolism, glucocorticoids are administered exogenously as treatments for a wide variety of allergic, autoimmune, and neoplastic conditions. Identification of compounds that modulate aspects of GR signalling would be useful in dissecting glucocorticoid response pathways as well as developing GR modulators with more targeted clinical effects.
# Traditionally, GR modulators have been identified using receptor binding or direct transactivation assays. However, assays for glucocorticoid-dependent nuclear translocation can also be used to screen for compounds affecting GR signaling.
# Immunocytochemical staining has been used to assay for GR translocation, but is not suitable for high throughout screening due to the multiple reagent addition and wash steps required. Recently, a novel cell-based GR assay in Enzyme Fragment Complementation (EFC) format was developed by DiscoveRx (Fremont, CA). The assay uses EFC of b-galactosidase (b-gal) as an indicator of GR-translocation in engineered CHO-K1 biosensor cells. The enzyme acceptor (EA) fragment of b-gal resides in the nucleus , as designed through the use of a proprietary set of sequence additions and modifications. The small peptide enzyme donor (ED) fragment of b-gal is fused directly to the C-terminus of GR, and is localized in the cytoplasm is the absence of receptor signaling. Upon binding to a GR ligand, the complex translocates to the nucleus, where intact enzyme activity is restored by complementation and b-gal activity is detected. We optimized this GR-EFC assay in homogenous 1536-well plate assay format for high throughput screening.
# NCGC Assay Protocol Summary:
# CHO-K1 cells stably expressing NLS-enzyme acceptor fragment (EA) of b-gal and GR-enzyme donor (ED) fragment of b-gal were maintained in F12 medium (Invitrogen, Carlsbad, CA) at 37 Celsius degrees under a humidified atmosphere containing 5% CO2 and 95% air. The medium contained 10% FBS, 2 mM L-glutamine, 50 U/ml penicillin 50 ug/ml streptomycin, and 250 ug/ml hygromycin and 500 ug/ml G418 (Invitrogen).
# GR-translocation was measured beta-gal enzyme activity using the PathHunter Detection Kit containing cell membrane permeablizing reagent and beta-gal substrate (DiscoveRx, Fremont, CA). All compounds were screened as titrations from 0.6 nM to 46 uM final concentration. The assay was performed in 1536-well format as follows:
# 5 uL cell suspension (1,000 cells)/well
# Incubation at 37 Celsius degrees for two hours
# 1.25 uL 1X detection buffer from the kit supplied by DiscoveRx
# Incubation at room temperature for one hour
# Read plate in luminescence mode in ViewLux plate reader (PerkinElmer)
# Keywords: NIH Roadmap, MLSCN, MLI, MLSMR, GR-EFC, GREFC, qHTS, NCGC
# Potency is read from the fitted curve at half-maximal effect.
# Chain of Glucocorticoid receptor (Homo sapiens) (P04150 whole entry, looked up): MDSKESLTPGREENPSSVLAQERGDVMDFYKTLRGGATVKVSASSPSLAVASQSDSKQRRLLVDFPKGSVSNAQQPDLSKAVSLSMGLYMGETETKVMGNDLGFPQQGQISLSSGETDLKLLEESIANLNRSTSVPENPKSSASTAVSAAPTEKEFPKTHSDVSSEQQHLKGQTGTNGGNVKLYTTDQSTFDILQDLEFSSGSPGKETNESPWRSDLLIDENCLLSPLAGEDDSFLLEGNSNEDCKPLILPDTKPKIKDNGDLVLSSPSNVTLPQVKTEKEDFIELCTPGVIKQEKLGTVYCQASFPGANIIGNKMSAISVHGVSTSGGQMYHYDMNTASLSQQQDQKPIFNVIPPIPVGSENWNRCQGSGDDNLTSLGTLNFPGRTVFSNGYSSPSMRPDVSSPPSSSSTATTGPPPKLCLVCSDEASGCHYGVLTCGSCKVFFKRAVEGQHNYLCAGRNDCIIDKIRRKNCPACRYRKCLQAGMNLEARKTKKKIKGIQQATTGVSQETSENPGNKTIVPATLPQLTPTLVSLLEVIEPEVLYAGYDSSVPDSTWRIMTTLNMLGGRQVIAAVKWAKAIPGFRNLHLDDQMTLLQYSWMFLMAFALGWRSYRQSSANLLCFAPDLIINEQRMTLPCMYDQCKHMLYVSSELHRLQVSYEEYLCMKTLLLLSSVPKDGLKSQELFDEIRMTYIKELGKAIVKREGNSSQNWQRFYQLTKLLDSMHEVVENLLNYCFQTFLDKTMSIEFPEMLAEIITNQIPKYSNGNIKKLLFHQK
row,Structure (SMILES),Potency
1,OCc1ccc(-c2nn(Cc3ccccc3)c3ccccc23)o1,> 46 µM
2,COc1cnc(NS(=O)(=O)c2ccc(N)cc2)nc1,> 20.6 µM
3,CCCCOc1ccc(CC(=O)NO)cc1,> 20.6 µM
4,COC(=O)Nc1nc2ccc(Sc3ccccc3)cc2[nH]1,> 20.6 µM
5,CC1=NN(c2ccccc2)C(=O)C1,> 46 µM
6,CCCOc1ccc(C(=O)OCCN(CC)CC)cc1N,> 20.6 µM
7,COc1cc(NS(=O)(=O)c2ccc(N)cc2)nc(OC)n1,> 20.6 µM
8,COC(=O)Nc1nc2ccc(C(=O)c3ccccc3)cc2[nH]1,> 20.6 µM
9,CCn1cc(C(=O)O)c(=O)c2cc(F)c(N3CCNCC3)cc21,> 20.6 µM
10,N=C(N)c1ccc(OCCCCCOc2ccc(C(=N)N)cc2)cc1,> 20.6 µM
11,NNC(=O)c1ccncc1,> 20.6 µM
12,O=c1oc2c(O)c(O)cc3c(=O)oc4c(O)c(O)cc1c4c23,> 46 µM
13,COc1cc2ncnc(Nc3cccc(Cl)c3)c2cc1OC,> 46 µM
14,Nc1ccc(S(=O)(=O)Nc2ccccn2)cc1,> 20.6 µM
15,CC1=CC(=O)c2ccccc2C1=O,> 20.6 µM
16,CC(C)(Sc1cc(C(C)(C)C)c(O)c(C(C)(C)C)c1)Sc1cc(C(C)(C)C)c(O)c(C(C)(C)C)c1,> 20.6 µM
17,Nc1[nH]c(=O)ncc1F,> 20.6 µM
18,CNNCc1ccc(C(=O)NC(C)C)cc1,> 20.6 µM
19,Cc1cccc(Nc2ccncc2S(=O)(=O)NC(=O)NC(C)C)c1,> 20.6 µM
20,Cc1ccc(S(=O)(=O)N[C@@H](Cc2ccccc2)C(=O)CCl)cc1,> 46 µM
21,N[C@@H](Cc1ccc(O)c(O)c1)C(=O)O,> 46 µM and > 20.6 µM
22,Cc1cc(NS(=O)(=O)c2ccc(N)cc2)no1,> 20.6 µM
23,Cc1cccc(N(C)C(=S)Oc2ccc3ccccc3c2)c1,> 20.6 µM
24,NC(=O)c1cccc(N)c1,> 46 µM
25,COc1ccc2c(c1)c(CC(=O)OCC(=O)O)c(C)n2C(=O)c1ccc(Cl)cc1,> 20.6 µM
26,CCc1cc(C(N)=S)ccn1,> 20.6 µM
27,CC[C@H](NC(C)C)[C@H](O)c1ccc(O)c2[nH]c(=O)ccc12,> 46 µM
28,COc1ccc2cc3[n+](cc2c1OC)CCc1cc2c(cc1-3)OCO2,> 20.6 µM
29,NC(N)=NC(N)=NCCc1ccccc1,> 20.6 µM
